Several values for one entry are separate records, joined by “and”; a condition that tells them apart may be missing. Equal values may be shown once. Screen size: about 5,500 compounds; about 2,000 (36%) were called active. Inconclusive results (about 18%) are left out. No stated cut-off is given here; in the data, active means normalized growth mostly below about 0.91 (no sharp cut-off); inconclusive means no clear call, values can overlap the other calls; inactive means mostly above about 0.92. The list shows a part of the results.
Assay: chemical genetic growth profiling, strain panel (AID 1159580);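 further: tested at 20 µM; growth read once vehicle control cultures reached saturation at 30 °C; 1 = growth at the plate median or of vehicle wells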
Details: S. cerevisiae deletion strains, growth OD

Measured: normalized growth

CC(=O)OCC(=O)[C@@]12OC(C)(C)O[C@@H]1CC1C3C[C@H](F)C4=CC(=O)C=C[C@]4(C)[C@@]3(F)[C@@H](O)C[C@@]12C (some centres not stated)
inactive: locus YAL013W, strain DEP1, stronger effect = lower value 1 | locus YAL021C, strain ccr4, stronger effect = lower value 1.01 | locus YAL026C, strain drs2, stronger effect = lower value 1.02 | locus YAL030W, strain snc1, stronger effect = lower value 1.02 | locus YBL061C, strain skt5, stronger effect = lower value 1.03 | locus YBR009C, strain hhf1, stronger effect = lower value 1.01 | locus YBR021W, strain FUR4, stronger effect = lower value 0.996 | locus YBR023C, strain chs3, stronger effect = lower value 1.03 | locus YBR171W, strain sec66, stronger effect = lower value 1.03 | locus YBR229C, strain ROT2, stronger effect = lower value 1.01 | locus YBR231C, strain swc5, stronger effect = lower value 0.989 | locus YBR279W, strain paf1, stronger effect = lower value 1.03 | locus YCL011C, strain gbp2, stronger effect = lower value 1.04 | locus YCL016C, strain dcc1, stronger effect = lower value 1.03 | locus YCL029C, strain bik1, stronger effect = lower value 1.01 | locus YCL061C, strain MRC1, stronger effect = lower value 1.01 | locus YCL069W, strain vba3, stronger effect = lower value 1.02 | locus YCR088W, strain abp1, stronger effect = lower value 1.02 | locus YDL005C, strain med2, stronger effect = lower value 1.03 | locus YDL035C, strain GPR1, stronger effect = lower value 0.99 | locus YDL040C, strain nat1, stronger effect = lower value 1.02 | locus YDL074C, strain BRE1, stronger effect = lower value 1.01 | locus YDL101C, strain DUN1, stronger effect = lower value 1.01 | locus YDL134C, strain PPH21, stronger effect = lower value 0.99 | locus YDL185W, strain tfp1, stronger effect = lower value 1.02 | locus YDL192W, strain arf1, stronger effect = lower value 1.02 | locus YDR001C, strain nth1, stronger effect = lower value 1.02 | locus YDR069C, strain doa4, stronger effect = lower value 0.998 | locus YDR101C, strain arx1, stronger effect = lower value 0.965 | locus YDR137W, strain rgp1, stronger effect = lower value 1.03 | locus YDR150W, strain NUM1, stronger effect = lower value 1.01 | locus YDR159W, strain sac3, stronger effect = lower value 0.989 | locus YDR162C, strain NBP2, stronger effect = lower value 0.989 | locus YDR195W, strain ref2 0.999 | locus YDR297W, strain sur2, stronger effect = lower value 1.02 | locus YDR318W, strain mcm21, stronger effect = lower value 1.02 | locus YDR334W, strain swr1, stronger effect = lower value 1.02 | locus YDR335W, strain msn5, stronger effect = lower value 1.03 | locus YDR388W, stronger effect = lower value 1.01 | locus YDR392W, strain spt3, stronger effect = lower value 0.981 | locus YDR502C, strain sam2, stronger effect = lower value 1 | locus YEL003W, strain gim4, stronger effect = lower value 1.02 | locus YEL037C, strain rad23, stronger effect = lower value 1.02 | locus YEL061C, strain CIN8 (second series), stronger effect = lower value 1.02 | locus YEL061C, strain CIN8, stronger effect = lower value 1.01 | locus YER015W, strain faa2, stronger effect = lower value 1.02 | locus YER016W, strain bim1, stronger effect = lower value 1.01 | locus YER110C, stronger effect = lower value 1.02 | locus YER111C, strain swi4, stronger effect = lower value 1.04 | locus YER155C, strain BEM2 (second series), stronger effect = lower value 0.995 | locus YER155C, strain BEM2, stronger effect = lower value 1.01 | locus YER167W, strain BCK2, stronger effect = lower value 0.996 | locus YFR010W, strain ubp6, stronger effect = lower value 1.01 | locus YGL078C, strain dbp3, stronger effect = lower value 1.02 | locus YGL086W, strain mad1, stronger effect = lower value 0.992 | locus YGL167C, strain pmr1, stronger effect = lower value 1.02 | locus YGL173C, strain kem1, stronger effect = lower value 1.02 | locus YGL227W, strain vid30, stronger effect = lower value 1.03 | locus YGL240W, strain doc1, stronger effect = lower value 1.01 | locus YGL248W, strain PDE1, stronger effect = lower value 1.01 | locus YGL253W, strain hxk2, stronger effect = lower value 1.01 | locus YGR135W, strain pre9, stronger effect = lower value 1.07 | locus YGR252W, strain gcn5, stronger effect = lower value 1.1 | locus YHR013C, strain ard1, stronger effect = lower value 1.04 | locus YHR027C, strain rpn1, stronger effect = lower value 1.02 | locus YHR030C, strain SLT2, stronger effect = lower value 0.995 and 0.988 | locus YHR079C, strain IRE1 (second series), stronger effect = lower value 1.01 | locus YHR079C, strain IRE1, stronger effect = lower value 1 | locus YHR094C, strain hxt1, stronger effect = lower value 1.02 | locus YHR129C, strain ARP1, stronger effect = lower value 1.01 | locus YHR142W, strain chs7, stronger effect = lower value 1.04 | locus YHR200W, strain rpn10, stronger effect = lower value 1.01 | locus YIL066C, strain RNR3, stronger effect = lower value 1 | locus YIL073C, strain SPO22, stronger effect = lower value 1.02 | locus YIL125W, strain kgd1, stronger effect = lower value 1 | locus YIR030C, strain dcg1, stronger effect = lower value 1.03 | locus YJL092W, strain hpr5, stronger effect = lower value 1.03 | locus YJL095W, strain BCK1 (second series), stronger effect = lower value 1.02 | locus YJL095W, strain BCK1, stronger effect = lower value 1.03 and 0.999 | locus YJL115W, strain asf1, stronger effect = lower value 1.01 | locus YJL129C, strain trk1, stronger effect = lower value 1.03 | locus YJL134W, strain LCB3, stronger effect = lower value 1.01 | locus YJL154C, strain vps35, stronger effect = lower value 1.02 | locus YJL164C, strain tpk1, stronger effect = lower value 1.02 | locus YJL166W, strain qcr8, stronger effect = lower value 1.04 | locus YJL168C, strain set2, stronger effect = lower value 1.02 | locus YJL187C, strain SWE1 (second series), stronger effect = lower value 1.01 | locus YJL187C, strain SWE1, stronger effect = lower value 1.02 | locus YJR043C, strain POL32, stronger effect = lower value 0.999 | locus YJR066W, strain TOR1, stronger effect = lower value 0.937 | locus YJR075W, strain HOC1, stronger effect = lower value 1 | locus YKL009W, strain mrt4, stronger effect = lower value 1.01 | locus YKL068W, stronger effect = lower value 1.01 | locus YKL085W, strain MDH1 (second series), stronger effect = lower value 1.01 | locus YKL085W, strain MDH1, stronger effect = lower value 1.01 | locus YKL160W, strain elf1, stronger effect = lower value 1.05 | locus YKR001C, strain vps1, stronger effect = lower value 1 | locus YKR026C, strain gcn3, stronger effect = lower value 1.02 | locus YKR091W, strain srl3, stronger effect = lower value 1.02 | locus YLL001W, strain dnm1, stronger effect = lower value 1.03 | locus YLL026W, stronger effect = lower value 1.02 | locus YLL041C, strain sdh2, stronger effect = lower value 1.01 | locus YLR027C, strain aat2, stronger effect = lower value 1.01 | locus YLR039C, strain RIC1, stronger effect = lower value 1.06 | locus YLR058C, strain SHM2, stronger effect = lower value 1.01 | locus YLR102C, strain apc9, stronger effect = lower value 1.01 | locus YLR113W, strain HOG1, stronger effect = lower value 1.02 | locus YLR221C, strain rsa3, stronger effect = lower value 1.03 | locus YLR258W, strain gsy2, stronger effect = lower value 1.04 | locus YLR262C, strain YPT6 (second series), stronger effect = lower value 1.04 | locus YLR262C, strain YPT6, stronger effect = lower value 0.987 | locus YLR268W, strain sec22, stronger effect = lower value 1.01 | locus YLR320W, strain mms22, stronger effect = lower value 1.06 | locus YLR330W, strain CHS5, stronger effect = lower value 1.01 | locus YLR342W, strain FKS1 (second series), stronger effect = lower value 1.03 | locus YLR342W, strain FKS1, stronger effect = lower value 1.03 | locus YLR357W, strain rsc2, stronger effect = lower value 1.01 | locus YLR370C, strain arc18, stronger effect = lower value 1.03 | locus YLR371W, strain rom2, stronger effect = lower value 1.01 | locus YLR384C, strain iki3, stronger effect = lower value 1.03 | locus YLR418C, strain cdc73, stronger effect = lower value 1.03 | locus YML016C, strain PPZ1, stronger effect = lower value 1 | locus YML032C, strain rad52, stronger effect = lower value 0.996 | locus YML120C, strain ndi1, stronger effect = lower value 1.04 | locus YML124C, strain tub3, stronger effect = lower value 1.03 | locus YMR058W, strain fet3, stronger effect = lower value 1.01 | locus YMR078C, strain ctf18, stronger effect = lower value 1.01 | locus YMR125W, strain sto1, stronger effect = lower value 1.03 | locus YMR129W, stronger effect = lower value 1.02 | locus YMR205C, strain PFK2, stronger effect = lower value 1.05 | locus YMR223W, strain ubp8, stronger effect = lower value 1.05 | locus YMR231W, strain pep5, stronger effect = lower value 1.02 | locus YMR307W, strain GAS1, stronger effect = lower value 1.04 | locus YNL067W, strain RPL9B, stronger effect = lower value 0.995 | locus YNL071W, strain lat1, stronger effect = lower value 1.03 | locus YNL153C, strain GIM3, stronger effect = lower value 1.01 | locus YNL183C, strain NPR1, stronger effect = lower value 0.945 | locus YNL209W, strain ssb2, stronger effect = lower value 1.03 | locus YNL233W, strain BNI4, stronger effect = lower value 1.01 | locus YNL248C, strain rpa49, stronger effect = lower value 1.02 | locus YNL250W, strain rad50, stronger effect = lower value 1.03 | locus YNL271C, strain bni1, stronger effect = lower value 1.04 | locus YNL298W, strain CLA4, stronger effect = lower value 1.04 | locus YNL307C, strain MCK1, stronger effect = lower value 1.02 | locus YNL322C, strain KRE1 (second series), stronger effect = lower value 1.04 | locus YNR049C, strain mso1, stronger effect = lower value 1.02 | locus YNR052C, strain pop2, stronger effect = lower value 1.01 | locus YOL006C, strain TOP1, stronger effect = lower value 1.03 | locus YOL012C, strain htz1 2.14 | locus YOL147C, strain pex11, stronger effect = lower value 1.02 | locus YOR001W, strain rrp6, stronger effect = lower value 1 | locus YOR061W, strain CKA2, stronger effect = lower value 1.01 | locus YOR069W, strain VPS5, stronger effect = lower value 1.01 | locus YOR070C, strain gyp1, stronger effect = lower value 1.03 | locus YOR080W, strain dia2, stronger effect = lower value 1.02 | locus YOR083W, strain WHI5, stronger effect = lower value 1.04 | locus YOR106W, strain vam3, stronger effect = lower value 1.05 | locus YOR136W, strain idh2, stronger effect = lower value 1.01 | locus YOR144C, strain elg1, stronger effect = lower value 1 | locus YOR184W, strain ser1, stronger effect = lower value 1.01 | locus YOR231W, strain MKK1, stronger effect = lower value 0.999 | locus YOR265W, strain rbl2, stronger effect = lower value 1.02 | locus YOR270C, strain vph1, stronger effect = lower value 1.03 | locus YOR290C, strain snf2, stronger effect = lower value 0.982 | locus YOR316C, strain cot1, stronger effect = lower value 1.01 | locus YPL051W, strain arl3, stronger effect = lower value 1.02 | locus YPL055C, strain LGE1, stronger effect = lower value 1.01 | locus YPL078C, strain atp4, stronger effect = lower value 1.04 | locus YPL106C, strain sse1, stronger effect = lower value 1 | locus YPL240C, strain hsp82, stronger effect = lower value 1.01 | locus YPL241C, strain CIN2, stronger effect = lower value 0.999 | locus YPL256C, strain CLN2, stronger effect = lower value 0.974 | locus YPR119W, strain clb2, stronger effect = lower value 1.01 | locus YPR141C, strain kar3, stronger effect = lower value 1.02 | locus YPR163C, strain tif3, stronger effect = lower value 1.02 | locus YPR167C, strain met16, stronger effect = lower value 1.02 | strain wtn01, stronger effect = lower value 1.02

— PubChem BioAssay AID1159580 (chemical genetic matrix, 2015)
